Most compounds without a hit are left out; they make up all but 22% or so of the library.
CYP2C9 inhib: inhibitors of human CYP2C9; P11712; CYP2C9 Supersomes, luciferin-H conversion, luminescence; inhibition, % at 5 µM; actives 20% (n = 96,000); AID 777;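 active = blocking of liver enzyme CYP2C9 beyond about 50% at 5 µM, limit read from the data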
CYP2C19 act: increases human CYP2C19 enzyme activity | P33261 | recombinant CYP2C19, luciferin-H EGE luminescence; hits give high values; 0 = fully inhibited enzyme, 1 = untreated enzyme | activation factor at 5 µM | 96,000 tested, under 10 active;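 active = activation factor of at least 2 at 5 µM in the primary screen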
Target sequence (P33261 whole entry, looked up): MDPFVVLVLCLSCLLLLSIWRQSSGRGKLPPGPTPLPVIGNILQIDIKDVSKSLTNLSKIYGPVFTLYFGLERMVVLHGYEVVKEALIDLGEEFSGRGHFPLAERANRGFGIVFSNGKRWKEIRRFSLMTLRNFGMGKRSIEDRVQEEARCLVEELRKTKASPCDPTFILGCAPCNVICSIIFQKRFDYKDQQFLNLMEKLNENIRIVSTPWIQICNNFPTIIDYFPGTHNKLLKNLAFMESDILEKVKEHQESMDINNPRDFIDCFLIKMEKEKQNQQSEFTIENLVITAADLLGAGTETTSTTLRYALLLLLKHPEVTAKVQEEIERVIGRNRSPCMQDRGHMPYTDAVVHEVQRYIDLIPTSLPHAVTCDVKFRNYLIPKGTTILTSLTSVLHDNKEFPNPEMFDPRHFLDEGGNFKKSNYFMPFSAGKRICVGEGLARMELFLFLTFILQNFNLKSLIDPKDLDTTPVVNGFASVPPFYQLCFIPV
CYP2C9 activ: increases human cytochrome P450 2C9 activity | recombinant CYP2C9, luciferin-H conversion, luminescence; hits give high values; factor 1 = untreated enzyme, 0 = blocked | P11712 | actives 1.4% (n = 96,000) | activation factor at 5 µM;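 active = activation factor of 2 or more for CYP2C9 at a 5 µM dose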
F-actin modifier: modifiers of cytoskeleton assembly; HUVEC TNFa F-actin phalloidin imaging, high content; inhibition, % at 2 µM; actives 0.18% (n = 91,000); AID 836;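 active = inhibition above the batch mean plus 3 SD and confirmed as a hit by visual image inspection, cut at about 30% in these data, passing the limit was not always enough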
E-sel TNF inh: TNF alpha driven E-selectin expression inhibition; HUVEC TNFa-induced E-selectin immunofluorescence, high content; actives 0.71% (n = 120,000); inhibition, % at 2 µM; AID 1246;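 active = inhibition above the batch mean plus 3 SD, and confirmed as a hit on visual image review, cut at about 43% in these data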
CYP2C19 inh: human CYP2C19 inhibition | P33261 | CYP2C19 Supersomes, luciferin-H EGE luminescence, 30 min | inhibition, % at 5 µM | actives 21% (n = 96,000) | AID 778;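 active = CYP2C19 inhibition above a set limit at 5 µM in the primary screen, cut at about 50% in these data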
Each line names hits and unclear results; the compound was inactive in the other large screens.

Cc1cccc(S(=O)(=O)C(C#N)c2nc3ccccc3nc2N2CC(C)OC(C)C2)c1 (configuration not stated)	none
CCOC(=O)N1CCN(C(=O)CN(c2ccc(Oc3ccccc3)cc2)S(C)(=O)=O)CC1	CYP2C9 inhib 86, CYP2C19 inh 70
Cc1ccc2oc(=O)n(CC(=O)OC(C)C)c2c1	none (no result: CYP2C9 inhib, CYP2C19 act, CYP2C9 activ, CYP2C19 inh)
CS(=O)(=O)N(CCc1ccccc1)CC(=O)Nc1ccc(OCc2ccccc2)cc1	none
O=C(NCc1ccncc1)C12CC3CC(CC(C3)C1)C2	CYP2C19 inh 52
COc1ccc(CN2C(=O)c3cccnc3C2Nc2cc(Cl)c(OC)cc2OC)cc1 (configuration not stated)	none (no result: F-actin modifier, E-sel TNF inh)
COc1ccc(-c2noc(CCC(=O)Nc3nc4ccccc4s3)n2)cc1	CYP2C9 inhib 68
CCOc1ccccc1N1CCN(C2=C(NS(=O)(=O)c3cccs3)C(=O)c3ccccc3C2=O)CC1	CYP2C9 inhib 100, CYP2C19 inh 92
CC1(C)SC(=S)N(Cc2ccc3c(c2)OCO3)C1N(O)C(=O)NC1CCCCC1 (configuration not stated)	CYP2C9 inhib 72
O=C1c2ccccc2C(Nc2cccc(C(F)(F)F)c2)N1Cc1ccco1 (configuration not stated)	CYP2C9 inhib 60, CYP2C19 inh 68 (no result: F-actin modifier, E-sel TNF inh)
O=c1c2c(nc3n1CCCCC3)-c1ccccc1CC21CCCC1	none (no result: E-sel TNF inh)
CCOc1ccccc1-n1c(SCC(=O)N2CCCC2)nnc1-c1ccc(O)cc1	none
CC(=O)c1c(N2CCCCC2)nc(=O)n(-c2ccccc2)c1C	none (no result: F-actin modifier, E-sel TNF inh)
CCOC(=O)c1cnn(-c2ccccc2)c1NC(=O)c1ccc(C)cc1	none (no result: E-sel TNF inh)
CC(=O)Nc1ccc(C(=O)Nc2ccc(S(=O)(=O)N3CCCC3)cc2)cc1	none (no result: F-actin modifier)
COc1ccc(S(=O)(=O)N(CCc2ccccc2)CC(=O)N/N=C/c2ccc3c(c2)OCO3)cc1	none (no result: CYP2C9 inhib, CYP2C19 act, CYP2C9 activ, F-actin modifier, CYP2C19 inh)
O=C(NCC1CCN(c2ccc(S(=O)(=O)N3CCOCC3)cc2)CC1)c1ccc(Cl)cc1	none
CCN(CC)S(=O)(=O)c1cccc(C(=O)N[C@H](C(=O)NCc2ccc(Cl)cc2)C(C)C)c1	CYP2C9 inhib 97.2
CCSc1nc2sc3c(c2c(=O)[nH]1)CCCC3	none (no result: CYP2C9 inhib, CYP2C19 act, CYP2C9 activ, CYP2C19 inh)
Cc1c(Br)cc(C(=O)N2CCCC2)c(C)c1C	CYP2C19 inh 92.4
CN(Cc1nc2ccccc2n1C)S(=O)(=O)c1ccc(F)cc1	CYP2C9 activ 2.7, CYP2C19 inh 83.7
O=C(NCC1CCCO1)c1ccccc1-c1nc(-c2ccc(Cl)cc2)no1 (configuration not stated)	none
Cc1nc2ccc(S(=O)(=O)c3ccc4nc(C)[nH]c4c3)cc2[nH]1	none
Cc1ccc(-c2noc(CCC(=O)NC3CCN(Cc4ccccc4)CC3)n2)cc1	CYP2C9 inhib 72, CYP2C19 inh 55 (no result: E-sel TNF inh)
COc1ccc(Cc2nnc(SCC(=O)NCc3ccco3)o2)cc1	none
O=C1c2ccccc2C(=O)N1CCCOc1ccccc1	CYP2C19 inh 85
COc1ccc(N(C(=O)Cc2cccs2)C(C(=O)NC2CCCCC2)c2cccn2C)cc1OC (configuration not stated)	none (no result: CYP2C9 inhib, CYP2C19 act, CYP2C9 activ, CYP2C19 inh)
CS(=O)(=O)N(CC(=O)NC1CCCC1)Cc1ccc(Cl)cc1	CYP2C19 inh 58
O=C(CSc1nnnn1-c1ccccc1)N1CCc2ccccc2C1	CYP2C19 inh 65
O=C1c2ccccc2C(=O)N1CCOCCN1C(=O)c2ccccc2C1=O	none
CC(C)c1ccc(C(=O)N2CCN(CCO)CC2)cc1	none (no result: E-sel TNF inh)
CC(C)(C)C(=O)Nc1nc(C2CCCN2S(=O)(=O)c2ccc(Cl)cc2)cs1 (configuration not stated)	CYP2C9 inhib 100, CYP2C19 inh 100
O=C(C1CCCCC1)N1CCN=C1SCc1cccnc1	CYP2C19 inh 95
CC(NC(=O)Cc1cccs1)c1ccc2c(c1)OCO2 (configuration not stated)	none (no result: F-actin modifier)
CCOC(=O)c1c(C)[nH]c(C(=O)OC/C(O)=C(\C#N)c2nc3ccccc3[nH]2)c1C	CYP2C9 inhib 81, CYP2C19 inh 58 (no result: E-sel TNF inh)
CN(C)S(=O)(=O)N1CCN(Cc2ccccc2)CC1	CYP2C19 inh 93 (no result: F-actin modifier)
NC(=O)COC(=O)CNC(=O)c1ccc(Cl)cc1	none
[N-]=[N+]=CC(=O)C(Cc1ccccc1)N1C(=O)c2ccccc2C1=O (configuration not stated)	none
CC1CN(c2nc3ccccn3c(=O)c2/C=C(\C#N)S(=O)(=O)c2ccccc2)CC(C)O1 (configuration not stated)	CYP2C9 inhib 84, CYP2C19 inh 85
Cc1ccc(OCC(=O)N2CCN(C(=O)CCC3CCCC3)CC2)cc1	CYP2C9 inhib 55.5, CYP2C19 inh 56.2
COc1cccc(CNC(=O)Nc2cccs2)c1	CYP2C9 inhib 53.9, CYP2C19 inh 86.0 (no result: E-sel TNF inh)
CCC(C)NC(=O)c1ccccc1NS(=O)(=O)c1ccc(OC)c(OC)c1 (configuration not stated)	CYP2C19 inh 80
COc1ccc(CCNS(=O)(=O)c2ccc(OC)cc2)cc1	CYP2C9 inhib 57, CYP2C19 inh 65
Cn1cccc1C(=O)NC(=O)COC(=O)CC12CC3CC(CC(Br)(C3)C1)C2	none
Cc1nn(Cc2ccccc2)c2c1C(c1cccc(Cl)c1)C(C#N)=C(N)O2 (configuration not stated)	CYP2C9 inhib 91, CYP2C19 inh 85
CC1(C)Cc2c(c(-c3ccco3)nc3n[nH]c(N)c23)CO1	none
Cc1cc(NC(=O)c2sccc2C)n(-c2cccc(Cl)c2)n1	CYP2C9 inhib 52, CYP2C19 inh 96
O=C(COc1ccc(S(=O)(=O)N2CCCCC2)cc1)NCc1cccnc1	CYP2C9 inhib 59.8
CCc1nc(N)c(C#N)c(-c2ccc(F)cc2)c1C	none
Cc1cccc(NC(=O)N2CCC(NC(=O)c3ccccc3C)CC2)c1	none
COc1cc(NC(=O)CN2c3cccc4cccc(c34)S2(=O)=O)cc(OC)c1OC	none
O=C1CCC(C(=O)NCc2ccc3c(c2)OCO3)N1 (configuration not stated)	none (no result: CYP2C9 inhib, CYP2C19 act, CYP2C9 activ, F-actin modifier, CYP2C19 inh)
O=C(CSc1nnc(-c2ccc(S(=O)(=O)N3CCCC3)cc2)o1)NCc1ccco1	CYP2C9 inhib 76.6, CYP2C19 inh 63.3 (no result: E-sel TNF inh)
O=C(CN1C(=O)c2ccccc2S1(=O)=O)Nc1ccc(S(=O)(=O)N2CCCCCC2)cc1	CYP2C9 inhib 87, CYP2C19 inh 50
CCCCN(C(=S)Nc1ccccc1)C1CCS(=O)(=O)C1 (configuration not stated)	none
COc1ccc(NC(=O)/C=C/C(=O)O)cc1Cl	none (no result: E-sel TNF inh)
O=C(CN1c2cccc3cccc(c23)S1(=O)=O)NCc1ccc2c(c1)OCO2	CYP2C9 activ 4.1, CYP2C19 inh 81
Clc1cccc(-c2ccc(/C=N/n3cnnc3)o2)c1Cl	none (no result: CYP2C9 inhib, CYP2C19 act, CYP2C9 activ, CYP2C19 inh)
C/C(=N\NC(=O)C1CC1)c1cccs1	none (no result: CYP2C9 inhib, CYP2C19 act, CYP2C9 activ, F-actin modifier, CYP2C19 inh)
Cc1cc(NCCCn2ccnc2)n2nc(C)c(-c3ccccc3)c2n1	CYP2C9 inhib 88, CYP2C19 inh 90
